The full list was thinned out, with hits kept by preference.
LmPK inh = LmPK (Leishmania mexicana) enzyme inhibition; Q27686; purified LmPK, Kinase-Glo ATP luminescence, 1 h; Potency, µM (doses to about 57.5 µM), usual class: inhibitors; 0.37% of 290,000 active; AID 1721
Target sequence (Q27686 whole entry, looked up): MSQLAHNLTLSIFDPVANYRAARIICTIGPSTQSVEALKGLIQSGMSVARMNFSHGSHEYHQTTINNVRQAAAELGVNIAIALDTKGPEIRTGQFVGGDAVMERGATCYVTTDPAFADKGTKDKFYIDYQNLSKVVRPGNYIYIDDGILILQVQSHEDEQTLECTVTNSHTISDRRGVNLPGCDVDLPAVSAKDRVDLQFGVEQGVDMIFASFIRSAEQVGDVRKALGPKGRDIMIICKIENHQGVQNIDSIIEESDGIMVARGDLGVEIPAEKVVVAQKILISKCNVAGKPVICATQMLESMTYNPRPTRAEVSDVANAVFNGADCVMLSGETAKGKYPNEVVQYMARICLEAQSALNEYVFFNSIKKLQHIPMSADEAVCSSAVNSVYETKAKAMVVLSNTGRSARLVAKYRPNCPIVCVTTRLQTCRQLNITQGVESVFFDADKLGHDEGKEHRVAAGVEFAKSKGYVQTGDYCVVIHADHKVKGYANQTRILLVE
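Purified LmPK (0.1 nM) with 0.5 mM PEP and 0.1 mM ADP in imidazole buffer pH 7.2 with MgCl2/KCl, 1 h at room temperature. ATP formed was read by luciferase luminescence and normalized to no-enzyme and uninhibited controls.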
Shiga inhibitor = Shiga toxin inhibition. AID 2315. Vero cells, Shiga toxin protein synthesis inhibition reporter. inhibition, % at 38.7 µM. 9.2% of 290,000 active; in the data active = inhibition mostly above about 28%, no sharp cut-off; inactive = mostly below about 43%
CHX counter = affects cycloheximide protein synthesis inhibition readout, counter-screen | cell reporter, cycloheximide protein synthesis inhibition counterscreen | max response, % | 12% of 300,000 active | AID 2314; in the data active = max response mostly above about 13%, no sharp cut-off; inactive = mostly below about 14%; also: read at 38.3 µM for the half of the compounds with a filed dose
Giardia FBPA inh = inhibitors of Giardia lamblia fructose-1,6-bisphosphate aldolase; 0.71% of 290,000 active; A8B2U2; Potency, µM (series often up to 59.6 µM), usual class: inhibitors; purified Giardia FBPA; also: nearly all actives have a fitted effect of over 55% in size
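Giardia FBPA (40 nM reagent) was preincubated 10 min at RT with compound (up to 57.5 uM final), then substrate plus GAPDH/TPI/NAD/arsenate coupling system with diaphorase/resazurin was added; resorufin fluorescence (525/598 nm) was read after 20 min.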
RE007 growth inh = less growth of the S. pombe RE007 Vpr strain | 0.21% of 360,000 active | Potency, µM (series often up to 92.2 µM), hits mostly inhibitors | S. pombe RE007 Vpr strain, BacTiter-Glo ATP luminescence, 24 h; active = well fitted falling curve with a large enough effect; inconclusive = small, poorly fitted or top-dose-only effect; inactive = no such curve, though single readings can be large or run the other way; also: nearly all actives have a fitted effect of over 50% in size
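Fission yeast strain RE007, carrying one chromosomally integrated HIV-1 vpr copy, was seeded at OD 0.01 in PMG+AL medium with 23 nL pinned compound. After 24 h at 30 °C and 99% humidity, viability was read by BacTiter-Glo luminescence.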
TbPYK inhibitor = inhibitors of Trypanosoma brucei pyruvate kinase. TbPYK enzyme, Kinase-Glo Plus ATP luminescence, 45 min. Potency, µM (series often up to 76.8 µM), actives largely listed as inhibitors. 0.12% of 410,000 active. AID 624173; also: nearly all actives have a fitted effect of over 50% in size
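TbPYK + substrate in 50 mM TEA pH 7.2, 100 mM KCl, 10 mM MgCl2, 0.05% BSA, 0.01% Tween-20; cpd pinned; ADP 130 uM final; 45 min RT; Kinase-Glo Plus 10 min; luminescence endpoint.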
Hits are given with their value; 0 = inactive; ? = inconclusive; - = no result given; [ ] = remark or other dose. Unless noted, calls follow the shape of the dose curve; as a rule, active = well fitted curve in the direction sought with a large enough effect; inconclusive = small, poorly fitted or top-dose-only effect, or another doubt; inactive = no such curve, though single readings can be large; an effect the other way counts as inactive or inconclusive.

SMILES | LmPK inh | Shiga inhibitor | CHX counter | Giardia FBPA inh | RE007 growth inh | TbPYK inhibitor
Cc1ccc(N2CCN(C(=O)c3c(C)oc4ncn(CC(C)C)c(=O)c34)CC2)c(C)c1 | - | - | - | - | - | 0
O=C(NCCSC1CCCCC1)c1ccccc1 | 0 | 63 | 30 | 0 | 0 | 0
CCOc1ccc(-n2c(=O)c3c4c(sc3n(CC(=O)NC(C)CC)c2=O)CCCC4)cc1 (stereo not given) | - | - | - | - | - | 0
O=C1CCCC/C1=C/Nc1cccc(C(F)(F)F)c1 | 0 | 50.4 | 47.9 | 0 | 0 | 0
O=C(NCc1ccc(Cl)c(Cl)c1)c1ccc2c(c1)OCO2 | 0 | 0 | 0 | - | 0 | 0
Cc1ccc(NC(=S)N2CCCCCC2)cc1 | 0 | 75 | 37 | 0 | 0 | 0
CC(NC(=O)c1ccccc1Cl)C1CC2CCC1C2 (stereo not given) | 0 | 0 | 0 | 0 | 0 | 0
CN1C(=O)C(=Cc2ccc(N3CCCCCC3)o2)C(=O)N(C)C1=S | 0 | 0 | 0 | 0 | 0 | ?
COc1ccc(OCC2c3cc(OC)c(OC)cc3CCN2C(=O)c2c(F)cccc2F)cc1 (stereo not given) | - | - | - | - | - | 0
O=C(N/N=C\c1ccc(Sc2ccccn2)o1)c1cccc(F)c1 | 0 | 0 | 18 | 0 | 0 | 0
CN(C)S(=O)(=O)c1cccc(COC(=O)Cc2c(F)cccc2Cl)c1 | 0 | 0 | 14 | - | 0 | 0
C#CCOC(=O)Nc1cnccc1C(F)(F)F | 0 | 0 | 0 | 0 | 0 | 0
COc1ccc(Cn2c(SCC(=O)NCc3ccco3)nc3ccsc3c2=O)cc1 | 0 | 0 | 17.3 | 0 | 0 | 0
Cc1ccc(NC(=O)CCc2c(C)nn(-c3ccc(N4CCCCC4)nn3)c2C)cc1 | 0 | 86 | 53 | 0 | 0 | 0
c1ccc(CNc2nc3ccccc3[nH]2)cc1 | 0 | 0 | 26 | 0 | 0 | 0
CCCCSc1nnc(-c2ccccc2N)c(=O)[nH]1 | 0 | 77.4 | 27.6 | 0 | 0 | 0
C=CCOC(=O)C1(C(NC(=O)OC)c2ccccc2)C(=O)Cc2ccccc21 (stereo not given) | - | - | - | 0 | - | -
COc1ccc(C)cc1NC(=O)Nc1cccc(OCc2cc(=O)n3ccc(C)cc3n2)c1 | - | - | - | - | - | 0
COc1cccc(C(=O)Cn2c(NCCO)nc3ccccc32)c1 | 0 | 0 | 0 | 0 | 0 | 0
Nc1ccccc1C(=O)Nc1ccc(Cl)cc1Cl | 0 | 126.9 | 33.5 | 0 | 0 | 0
Cc1cc(C)c2nc(NC(=O)c3ccco3)sc2c1 | 0 | 51 | 31 | 0 | 0 | 0
COc1ccc2cc3cc(C(=O)NCCCN4CCc5ccccc5C4)sc3nc2c1 | 0 | 71 | 35 | ? | 0 | 0
COc1ccc(-c2csc(NC(=O)CSc3n[nH]c(C)n3)n2)cc1 | 0 | 107.6 | 31.2 | 0 | 0 | 0
Cc1oc(CC(C)C)cc1C(=O)Nc1cccc2ccccc12 | 0 | 0 | 0 | 0 | 0 | 0
CCc1ccccc1NC(=O)CCCn1c(=O)c2cccn2c2ccccc21 | - | - | - | - | - | 0
SMILES | LmPK inh | Shiga inhibitor | CHX counter | Giardia FBPA inh | RE007 growth inh | TbPYK inhibitor
CCOC(=O)c1ccc(Nc2ccc(C(C)=O)cc2)cc1 | - | - | - | - | 0 | 0
CCC(=O)Nc1ccccc1-c1nc2ccccc2n(Cc2cccc(Br)c2)c1=O | - | - | - | - | - | 0
CC(=O)c1cccc(NC(=O)c2ccc(Br)o2)c1 | 0 | 63 | 24 | 0 | 0 | 0
O=C(Nc1ccccc1)c1nc[nH]c1C(=O)NCc1ccccc1 | - | - | - | - | 0 | 0
CCOc1ncccc1C(=O)Nc1cccc(-c2nc3cccnc3s2)c1 | 0 | 0 | 0 | 0 | 0 | 0
CCOc1ccccc1CNC(=O)C1CCCN(c2ncnc3onc(-c4ccc(F)cc4)c23)C1 (stereo not given) | - | - | - | - | - | 0
O=S(=O)(c1cccs1)N1CCCc2cccc(O)c21 | 0 | 80.4 | 53.6 | ? | 0 | 0
COc1cc(NC(=O)C2=C(N3CCOCC3)/C(=C/c3ccc(Cl)cc3)CC2)cc(OC)c1OC | 0 | 0 | 0 | 0 | ? | 0
O=C(NCc1ccco1)C1CC(c2ccc(Cl)cc2)=NO1 (stereo not given) | 0 | 0 | 27 | 0 | 0 | 0
Cc1ccc2nc(/C(C#N)=C\c3ccc(N4CCOCC4)o3)[nH]c2c1 | 0 | 47 | 46 | 0 | 0 | 0
Cc1cc(N2C(=O)C(O)=C(C(=O)c3cc4ccccc4o3)C2c2ccc(Br)cc2)no1 (stereo not given) | 0 | 0 | 42 | - | 0 | 0
